According to the supplement of paper PMC11732987, “Enantioselective OTUD7B fragment discovery through chemoproteomics screening and high-throughput optimisation” (Communications Chemistry, 2025):
A number with no mark means an inactive call.

Key:
Test in all cases: log2 ratio of Biotin-Ahx-Ub-VS probe labelling (fragment/DMSO); higher = less target engagement (more negative = stronger competition), active = hit call of the paper (q ≤ 0.05, log2 ratio ≤ -1)
Settings in all cases: compound concentration: 200 uM; treatment time: 3 h
USP42 = target: T1, USP42 (UniProt Q9H9J4)
T1 sequence (whole entry): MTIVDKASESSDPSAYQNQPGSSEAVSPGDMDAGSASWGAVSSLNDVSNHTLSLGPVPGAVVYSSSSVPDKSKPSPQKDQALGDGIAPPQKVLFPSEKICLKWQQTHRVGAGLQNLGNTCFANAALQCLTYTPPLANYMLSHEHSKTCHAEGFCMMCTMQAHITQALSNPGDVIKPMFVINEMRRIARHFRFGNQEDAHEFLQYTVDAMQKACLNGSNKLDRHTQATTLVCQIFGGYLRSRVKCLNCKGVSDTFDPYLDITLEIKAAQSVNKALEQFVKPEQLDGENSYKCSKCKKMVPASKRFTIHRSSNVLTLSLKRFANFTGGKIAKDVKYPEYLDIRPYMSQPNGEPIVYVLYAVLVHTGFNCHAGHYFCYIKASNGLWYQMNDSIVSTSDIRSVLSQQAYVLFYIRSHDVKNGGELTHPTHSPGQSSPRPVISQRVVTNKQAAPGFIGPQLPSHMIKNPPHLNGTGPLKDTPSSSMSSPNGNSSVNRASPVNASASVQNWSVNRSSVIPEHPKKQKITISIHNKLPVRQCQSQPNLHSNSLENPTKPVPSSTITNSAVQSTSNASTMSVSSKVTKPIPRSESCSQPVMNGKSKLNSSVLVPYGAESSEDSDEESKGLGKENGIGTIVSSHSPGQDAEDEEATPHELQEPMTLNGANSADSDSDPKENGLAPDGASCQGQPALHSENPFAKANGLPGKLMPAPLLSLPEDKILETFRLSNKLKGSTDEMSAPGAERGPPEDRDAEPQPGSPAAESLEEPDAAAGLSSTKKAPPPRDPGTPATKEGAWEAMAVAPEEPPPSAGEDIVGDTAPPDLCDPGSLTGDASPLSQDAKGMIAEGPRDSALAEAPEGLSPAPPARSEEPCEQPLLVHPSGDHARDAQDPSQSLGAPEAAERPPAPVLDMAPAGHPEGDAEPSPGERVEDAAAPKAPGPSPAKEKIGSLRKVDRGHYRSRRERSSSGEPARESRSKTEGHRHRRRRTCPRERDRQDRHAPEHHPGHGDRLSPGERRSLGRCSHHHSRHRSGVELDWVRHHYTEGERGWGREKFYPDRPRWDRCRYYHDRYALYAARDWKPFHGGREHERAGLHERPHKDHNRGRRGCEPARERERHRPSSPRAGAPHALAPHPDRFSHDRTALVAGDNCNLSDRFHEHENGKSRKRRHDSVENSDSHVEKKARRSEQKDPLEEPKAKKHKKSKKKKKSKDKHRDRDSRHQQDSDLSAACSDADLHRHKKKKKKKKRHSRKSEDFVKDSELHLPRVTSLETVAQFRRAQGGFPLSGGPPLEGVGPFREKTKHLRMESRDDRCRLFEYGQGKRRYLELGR
Procedure, shortened: (§1)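 Labelled DUBs from HEK293T lysate were NeutrAvidin-enriched, digested with LysC and trypsin, and run by diaPASEF LC-MS/MS. Before that, each 495 µg sample in Tris/CHAPS/IGEPAL buffer with protease inhibitors was treated in triplicate with fragment at 200 µM or vehicle for 3 h, then with Biotin-Ahx-Ub-VS at 0.5 µM final for 1 h. Values are average log2 ratios of fragment over vehicle by unpaired t-test, based on global-median-normalised Spectronaut label-free quantities from proteins with ≥2 unique peptides.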

USP46 = USP46 (UniProt P62068)
Sequence of USP46 (P62068 whole entry): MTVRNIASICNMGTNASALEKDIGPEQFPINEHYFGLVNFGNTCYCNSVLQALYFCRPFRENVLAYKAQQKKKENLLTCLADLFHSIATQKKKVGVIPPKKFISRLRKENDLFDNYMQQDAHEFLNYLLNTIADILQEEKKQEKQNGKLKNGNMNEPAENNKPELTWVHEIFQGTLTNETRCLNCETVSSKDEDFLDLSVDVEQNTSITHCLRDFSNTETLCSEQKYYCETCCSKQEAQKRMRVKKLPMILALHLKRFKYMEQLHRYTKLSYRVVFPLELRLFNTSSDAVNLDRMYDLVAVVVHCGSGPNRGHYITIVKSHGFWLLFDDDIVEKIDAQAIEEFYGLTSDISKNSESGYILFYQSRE
Procedure, shortened: as §1

USP47 = target: T2, USP47 (UniProt Q96K76)
T2 sequence (whole entry): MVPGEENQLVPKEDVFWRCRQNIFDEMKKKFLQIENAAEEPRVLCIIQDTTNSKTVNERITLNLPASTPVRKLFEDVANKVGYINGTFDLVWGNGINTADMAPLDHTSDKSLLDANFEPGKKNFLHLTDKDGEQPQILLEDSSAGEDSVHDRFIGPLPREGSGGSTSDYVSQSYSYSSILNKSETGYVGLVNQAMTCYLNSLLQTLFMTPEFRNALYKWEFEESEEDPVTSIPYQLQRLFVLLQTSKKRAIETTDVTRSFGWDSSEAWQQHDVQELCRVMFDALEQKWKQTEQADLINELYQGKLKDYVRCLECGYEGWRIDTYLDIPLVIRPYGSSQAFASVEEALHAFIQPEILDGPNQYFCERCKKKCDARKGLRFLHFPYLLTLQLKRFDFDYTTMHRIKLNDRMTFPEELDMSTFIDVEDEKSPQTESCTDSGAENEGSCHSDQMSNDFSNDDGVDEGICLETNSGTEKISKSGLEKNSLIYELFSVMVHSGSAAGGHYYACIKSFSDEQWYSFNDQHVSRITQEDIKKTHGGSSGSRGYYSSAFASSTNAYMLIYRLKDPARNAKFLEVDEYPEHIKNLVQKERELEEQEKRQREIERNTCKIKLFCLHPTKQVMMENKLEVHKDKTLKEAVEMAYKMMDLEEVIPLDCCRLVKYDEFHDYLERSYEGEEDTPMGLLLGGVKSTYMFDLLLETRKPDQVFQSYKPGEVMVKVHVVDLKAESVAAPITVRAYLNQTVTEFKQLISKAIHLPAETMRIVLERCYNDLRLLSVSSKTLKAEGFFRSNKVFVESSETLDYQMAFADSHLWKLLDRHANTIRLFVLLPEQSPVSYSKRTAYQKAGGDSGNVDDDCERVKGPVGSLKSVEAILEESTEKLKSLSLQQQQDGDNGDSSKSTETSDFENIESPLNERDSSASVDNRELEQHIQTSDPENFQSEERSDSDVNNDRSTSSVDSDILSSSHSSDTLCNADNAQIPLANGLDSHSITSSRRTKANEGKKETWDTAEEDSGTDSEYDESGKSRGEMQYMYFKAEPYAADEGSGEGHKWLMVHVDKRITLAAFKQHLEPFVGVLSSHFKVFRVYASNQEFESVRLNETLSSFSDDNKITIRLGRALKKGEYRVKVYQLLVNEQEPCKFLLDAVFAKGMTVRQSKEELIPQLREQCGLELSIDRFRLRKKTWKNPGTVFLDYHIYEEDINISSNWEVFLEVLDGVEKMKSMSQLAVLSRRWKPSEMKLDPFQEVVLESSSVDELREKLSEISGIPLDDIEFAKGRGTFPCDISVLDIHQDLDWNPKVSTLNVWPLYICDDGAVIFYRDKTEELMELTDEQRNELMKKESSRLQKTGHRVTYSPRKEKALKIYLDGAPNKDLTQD
Procedure, shortened: as §1

USP48 = target: T3, USP48 (UniProt Q86UV5)
T3 sequence (whole entry): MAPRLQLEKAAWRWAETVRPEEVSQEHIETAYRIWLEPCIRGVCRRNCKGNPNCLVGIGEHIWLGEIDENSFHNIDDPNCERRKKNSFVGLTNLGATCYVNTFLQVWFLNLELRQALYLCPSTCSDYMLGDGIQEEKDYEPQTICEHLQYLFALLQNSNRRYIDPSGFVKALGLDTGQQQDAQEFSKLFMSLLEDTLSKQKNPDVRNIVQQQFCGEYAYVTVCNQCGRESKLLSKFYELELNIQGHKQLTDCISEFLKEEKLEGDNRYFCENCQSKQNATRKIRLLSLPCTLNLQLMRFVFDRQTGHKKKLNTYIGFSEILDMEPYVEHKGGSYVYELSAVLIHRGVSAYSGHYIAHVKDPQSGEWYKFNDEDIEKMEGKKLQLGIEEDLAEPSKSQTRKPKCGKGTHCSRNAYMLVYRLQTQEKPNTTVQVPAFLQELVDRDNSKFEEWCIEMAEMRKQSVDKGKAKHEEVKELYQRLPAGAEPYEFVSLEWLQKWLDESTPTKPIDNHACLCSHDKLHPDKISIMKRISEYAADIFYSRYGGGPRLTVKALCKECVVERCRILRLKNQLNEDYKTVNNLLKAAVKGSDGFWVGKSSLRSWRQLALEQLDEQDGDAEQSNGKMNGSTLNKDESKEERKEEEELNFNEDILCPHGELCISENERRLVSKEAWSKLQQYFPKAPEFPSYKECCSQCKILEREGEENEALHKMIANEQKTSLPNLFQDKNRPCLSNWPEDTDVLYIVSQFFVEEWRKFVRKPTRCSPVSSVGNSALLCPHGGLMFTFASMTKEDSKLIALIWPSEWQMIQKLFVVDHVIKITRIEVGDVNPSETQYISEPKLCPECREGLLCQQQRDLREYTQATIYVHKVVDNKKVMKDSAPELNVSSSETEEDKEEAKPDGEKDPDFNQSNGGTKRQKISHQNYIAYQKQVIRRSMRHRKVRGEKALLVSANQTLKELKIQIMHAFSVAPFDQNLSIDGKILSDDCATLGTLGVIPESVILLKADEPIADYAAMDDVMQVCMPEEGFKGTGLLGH
Procedure, shortened: as §1

USP5 = target: T4, USP5 (UniProt P45974)
T4 sequence (whole entry): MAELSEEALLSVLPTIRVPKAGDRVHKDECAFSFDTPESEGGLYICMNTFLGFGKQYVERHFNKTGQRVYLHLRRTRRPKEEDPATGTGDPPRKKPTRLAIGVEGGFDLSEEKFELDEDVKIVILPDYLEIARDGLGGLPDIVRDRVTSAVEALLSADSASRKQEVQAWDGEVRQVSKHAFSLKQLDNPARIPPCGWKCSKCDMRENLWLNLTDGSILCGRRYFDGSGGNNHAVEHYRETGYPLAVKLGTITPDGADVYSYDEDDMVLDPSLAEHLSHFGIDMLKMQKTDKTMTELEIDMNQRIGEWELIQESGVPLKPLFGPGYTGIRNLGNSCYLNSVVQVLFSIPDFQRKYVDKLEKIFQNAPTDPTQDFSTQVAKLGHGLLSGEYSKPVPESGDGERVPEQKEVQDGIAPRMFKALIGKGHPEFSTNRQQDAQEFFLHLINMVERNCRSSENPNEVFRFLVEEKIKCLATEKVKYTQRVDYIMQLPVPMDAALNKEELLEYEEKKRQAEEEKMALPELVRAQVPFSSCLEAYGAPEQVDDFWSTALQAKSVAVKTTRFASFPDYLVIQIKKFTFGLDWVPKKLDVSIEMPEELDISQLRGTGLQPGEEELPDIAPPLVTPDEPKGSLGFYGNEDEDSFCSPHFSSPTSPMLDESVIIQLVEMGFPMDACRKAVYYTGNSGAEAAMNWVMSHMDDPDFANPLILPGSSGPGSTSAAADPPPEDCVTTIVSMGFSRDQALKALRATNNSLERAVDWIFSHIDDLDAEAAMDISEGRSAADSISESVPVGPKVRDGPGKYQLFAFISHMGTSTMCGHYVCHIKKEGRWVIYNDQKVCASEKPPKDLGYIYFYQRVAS
Procedure, shortened: as §1

USP54 = USP54 (UniProt Q70EL1)
Sequence of USP54 (Q70EL1 whole entry): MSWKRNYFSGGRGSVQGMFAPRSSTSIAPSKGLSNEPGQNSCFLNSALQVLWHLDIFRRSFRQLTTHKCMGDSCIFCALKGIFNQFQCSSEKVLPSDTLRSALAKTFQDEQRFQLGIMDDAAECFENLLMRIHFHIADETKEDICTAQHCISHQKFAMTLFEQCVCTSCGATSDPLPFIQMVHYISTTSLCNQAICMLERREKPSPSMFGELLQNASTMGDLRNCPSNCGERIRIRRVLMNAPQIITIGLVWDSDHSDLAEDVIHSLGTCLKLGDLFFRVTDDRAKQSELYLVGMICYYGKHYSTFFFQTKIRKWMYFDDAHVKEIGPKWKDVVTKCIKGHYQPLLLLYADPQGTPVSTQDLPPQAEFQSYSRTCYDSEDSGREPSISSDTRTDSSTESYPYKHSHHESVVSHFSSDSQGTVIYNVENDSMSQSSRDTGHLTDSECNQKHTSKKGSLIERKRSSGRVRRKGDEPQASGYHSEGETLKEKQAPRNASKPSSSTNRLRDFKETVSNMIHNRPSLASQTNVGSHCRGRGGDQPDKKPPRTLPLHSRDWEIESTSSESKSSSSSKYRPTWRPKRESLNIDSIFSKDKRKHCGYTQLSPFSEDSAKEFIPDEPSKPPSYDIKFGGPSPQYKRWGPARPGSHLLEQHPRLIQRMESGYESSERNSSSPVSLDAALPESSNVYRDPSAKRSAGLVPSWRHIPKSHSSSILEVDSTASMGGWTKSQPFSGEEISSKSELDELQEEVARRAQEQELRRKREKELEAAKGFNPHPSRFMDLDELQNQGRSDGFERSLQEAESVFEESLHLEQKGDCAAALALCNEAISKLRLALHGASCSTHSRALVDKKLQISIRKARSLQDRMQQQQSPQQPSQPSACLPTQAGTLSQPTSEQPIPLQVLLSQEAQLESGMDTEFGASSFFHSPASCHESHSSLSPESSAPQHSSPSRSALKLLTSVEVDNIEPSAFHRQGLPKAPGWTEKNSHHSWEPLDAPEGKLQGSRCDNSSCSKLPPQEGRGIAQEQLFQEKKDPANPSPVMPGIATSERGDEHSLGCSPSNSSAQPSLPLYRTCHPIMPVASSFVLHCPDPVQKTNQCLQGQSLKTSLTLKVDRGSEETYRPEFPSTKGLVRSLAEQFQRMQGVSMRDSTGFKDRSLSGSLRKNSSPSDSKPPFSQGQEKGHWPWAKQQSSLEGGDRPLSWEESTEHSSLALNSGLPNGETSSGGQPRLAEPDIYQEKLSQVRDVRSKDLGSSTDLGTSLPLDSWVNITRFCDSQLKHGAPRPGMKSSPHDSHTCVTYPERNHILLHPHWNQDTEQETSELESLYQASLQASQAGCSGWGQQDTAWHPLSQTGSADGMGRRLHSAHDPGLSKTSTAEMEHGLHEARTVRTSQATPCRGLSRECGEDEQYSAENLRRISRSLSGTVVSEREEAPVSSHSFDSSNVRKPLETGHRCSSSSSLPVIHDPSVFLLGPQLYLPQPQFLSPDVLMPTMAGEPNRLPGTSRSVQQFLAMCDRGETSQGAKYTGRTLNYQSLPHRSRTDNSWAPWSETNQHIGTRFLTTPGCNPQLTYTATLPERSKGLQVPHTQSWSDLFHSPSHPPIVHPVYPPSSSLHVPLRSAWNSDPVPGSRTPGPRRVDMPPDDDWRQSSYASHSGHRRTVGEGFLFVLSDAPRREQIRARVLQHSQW
Procedure, shortened: as §1

USP7 = USP7 (UniProt Q93009)
Procedure, shortened: as §1

USP8 = target: T5, USP8 (UniProt P40818)
T5 sequence (whole entry): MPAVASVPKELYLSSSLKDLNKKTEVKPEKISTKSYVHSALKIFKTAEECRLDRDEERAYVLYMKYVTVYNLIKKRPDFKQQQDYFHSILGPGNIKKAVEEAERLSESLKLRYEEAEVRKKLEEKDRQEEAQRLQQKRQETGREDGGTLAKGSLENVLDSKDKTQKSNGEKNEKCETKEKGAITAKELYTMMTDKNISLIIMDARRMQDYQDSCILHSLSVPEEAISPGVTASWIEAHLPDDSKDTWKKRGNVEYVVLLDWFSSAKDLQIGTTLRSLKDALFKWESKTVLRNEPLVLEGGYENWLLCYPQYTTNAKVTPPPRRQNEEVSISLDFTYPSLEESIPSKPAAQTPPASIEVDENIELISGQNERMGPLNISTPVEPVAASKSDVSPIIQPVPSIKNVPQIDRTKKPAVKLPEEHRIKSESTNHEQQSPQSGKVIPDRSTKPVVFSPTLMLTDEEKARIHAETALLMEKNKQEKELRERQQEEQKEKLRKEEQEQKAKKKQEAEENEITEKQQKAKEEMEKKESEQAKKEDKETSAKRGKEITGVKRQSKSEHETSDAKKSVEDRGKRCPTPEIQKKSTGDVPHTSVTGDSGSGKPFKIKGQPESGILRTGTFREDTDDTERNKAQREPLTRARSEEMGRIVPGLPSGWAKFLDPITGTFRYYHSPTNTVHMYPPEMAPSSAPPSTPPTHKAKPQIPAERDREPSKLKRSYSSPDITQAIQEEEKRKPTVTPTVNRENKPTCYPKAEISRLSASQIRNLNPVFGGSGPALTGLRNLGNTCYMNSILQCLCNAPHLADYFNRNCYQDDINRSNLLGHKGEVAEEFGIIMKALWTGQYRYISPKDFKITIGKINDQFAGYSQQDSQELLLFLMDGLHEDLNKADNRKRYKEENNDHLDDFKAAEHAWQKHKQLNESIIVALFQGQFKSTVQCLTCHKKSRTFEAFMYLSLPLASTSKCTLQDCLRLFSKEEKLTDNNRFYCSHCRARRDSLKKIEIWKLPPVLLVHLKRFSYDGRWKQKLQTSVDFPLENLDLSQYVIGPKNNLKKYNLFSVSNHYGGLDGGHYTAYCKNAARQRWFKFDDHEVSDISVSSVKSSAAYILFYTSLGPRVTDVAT
Procedure, shortened: as §1

USP9X = USP9X (UniProt Q93008)
Sequence of USP9X (Q93008 whole entry): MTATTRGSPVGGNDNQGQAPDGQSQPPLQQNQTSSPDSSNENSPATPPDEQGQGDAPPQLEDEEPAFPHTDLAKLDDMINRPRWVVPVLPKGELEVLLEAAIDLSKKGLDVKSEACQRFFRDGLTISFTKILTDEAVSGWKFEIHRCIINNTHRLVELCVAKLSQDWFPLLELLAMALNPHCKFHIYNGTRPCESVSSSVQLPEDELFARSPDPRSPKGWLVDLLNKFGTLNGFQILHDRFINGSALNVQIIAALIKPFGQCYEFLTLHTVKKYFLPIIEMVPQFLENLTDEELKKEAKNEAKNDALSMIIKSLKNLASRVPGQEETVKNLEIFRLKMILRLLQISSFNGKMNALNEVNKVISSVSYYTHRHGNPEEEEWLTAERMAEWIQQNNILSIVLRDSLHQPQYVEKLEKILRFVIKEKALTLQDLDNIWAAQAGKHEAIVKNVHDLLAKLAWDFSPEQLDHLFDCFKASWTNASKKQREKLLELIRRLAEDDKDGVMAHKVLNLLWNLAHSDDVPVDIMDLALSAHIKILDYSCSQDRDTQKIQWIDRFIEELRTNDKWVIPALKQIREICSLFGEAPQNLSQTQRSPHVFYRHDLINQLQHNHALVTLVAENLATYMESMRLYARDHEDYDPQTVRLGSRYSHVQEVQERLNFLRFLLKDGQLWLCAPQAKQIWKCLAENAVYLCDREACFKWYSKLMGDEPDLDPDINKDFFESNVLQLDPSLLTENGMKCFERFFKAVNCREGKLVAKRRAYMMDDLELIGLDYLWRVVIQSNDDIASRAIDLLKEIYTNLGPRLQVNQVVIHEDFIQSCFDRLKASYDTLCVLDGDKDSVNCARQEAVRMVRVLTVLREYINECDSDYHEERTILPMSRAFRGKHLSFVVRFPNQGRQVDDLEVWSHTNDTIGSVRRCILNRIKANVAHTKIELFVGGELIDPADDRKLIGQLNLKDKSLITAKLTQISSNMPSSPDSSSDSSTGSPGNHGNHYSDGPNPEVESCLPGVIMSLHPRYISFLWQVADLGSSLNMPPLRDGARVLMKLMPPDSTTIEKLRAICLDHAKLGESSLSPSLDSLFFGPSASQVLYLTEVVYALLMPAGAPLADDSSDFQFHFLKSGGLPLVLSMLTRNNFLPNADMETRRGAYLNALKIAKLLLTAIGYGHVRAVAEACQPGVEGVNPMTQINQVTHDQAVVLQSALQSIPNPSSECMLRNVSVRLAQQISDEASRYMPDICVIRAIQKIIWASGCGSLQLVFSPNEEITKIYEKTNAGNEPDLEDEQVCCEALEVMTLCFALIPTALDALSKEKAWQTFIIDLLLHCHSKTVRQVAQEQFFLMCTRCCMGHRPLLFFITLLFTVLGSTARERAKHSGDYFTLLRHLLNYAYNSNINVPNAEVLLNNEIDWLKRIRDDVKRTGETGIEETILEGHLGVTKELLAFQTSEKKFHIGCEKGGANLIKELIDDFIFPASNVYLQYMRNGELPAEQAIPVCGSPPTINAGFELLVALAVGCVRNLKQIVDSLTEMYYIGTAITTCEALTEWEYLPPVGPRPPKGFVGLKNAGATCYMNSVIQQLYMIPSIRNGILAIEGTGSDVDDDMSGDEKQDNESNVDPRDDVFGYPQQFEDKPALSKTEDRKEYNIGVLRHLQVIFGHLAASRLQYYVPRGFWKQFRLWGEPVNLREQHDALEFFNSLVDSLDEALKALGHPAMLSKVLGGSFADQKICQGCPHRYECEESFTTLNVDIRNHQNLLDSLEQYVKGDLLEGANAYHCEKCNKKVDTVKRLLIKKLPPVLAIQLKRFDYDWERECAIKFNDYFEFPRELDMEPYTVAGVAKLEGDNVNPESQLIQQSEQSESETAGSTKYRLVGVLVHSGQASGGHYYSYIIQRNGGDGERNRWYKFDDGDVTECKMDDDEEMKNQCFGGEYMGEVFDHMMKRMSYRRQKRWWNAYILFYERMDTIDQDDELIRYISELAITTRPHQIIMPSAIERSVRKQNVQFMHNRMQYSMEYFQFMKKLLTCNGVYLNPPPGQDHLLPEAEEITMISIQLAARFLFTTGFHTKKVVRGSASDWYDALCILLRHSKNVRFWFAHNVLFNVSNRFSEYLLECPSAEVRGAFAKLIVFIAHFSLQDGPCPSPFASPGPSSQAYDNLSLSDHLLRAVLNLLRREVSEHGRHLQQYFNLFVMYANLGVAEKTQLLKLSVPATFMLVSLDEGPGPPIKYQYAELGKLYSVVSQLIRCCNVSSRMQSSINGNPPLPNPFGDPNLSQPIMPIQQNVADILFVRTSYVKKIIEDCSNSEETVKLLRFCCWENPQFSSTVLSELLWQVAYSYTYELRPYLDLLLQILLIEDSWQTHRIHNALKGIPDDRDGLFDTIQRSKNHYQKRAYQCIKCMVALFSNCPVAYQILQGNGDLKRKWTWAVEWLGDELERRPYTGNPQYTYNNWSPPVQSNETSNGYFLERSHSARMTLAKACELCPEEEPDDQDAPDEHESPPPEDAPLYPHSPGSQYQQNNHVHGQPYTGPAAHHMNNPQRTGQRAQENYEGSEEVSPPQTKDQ
Procedure, shortened: as §1

UniProt O00487 = target: UniProt O00487
Sequence of UniProt O00487 (O00487 whole entry): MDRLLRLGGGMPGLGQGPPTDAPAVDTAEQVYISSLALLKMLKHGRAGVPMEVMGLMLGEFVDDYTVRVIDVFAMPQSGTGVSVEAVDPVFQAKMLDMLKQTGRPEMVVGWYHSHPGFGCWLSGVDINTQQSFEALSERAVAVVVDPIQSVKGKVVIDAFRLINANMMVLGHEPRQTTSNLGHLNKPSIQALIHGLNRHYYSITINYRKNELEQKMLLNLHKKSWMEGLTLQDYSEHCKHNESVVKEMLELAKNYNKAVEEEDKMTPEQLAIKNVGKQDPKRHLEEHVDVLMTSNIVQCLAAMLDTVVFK
Procedure, shortened: as §1

| SMILES | log2 ratio of Biotin-Ahx-Ub-VS probe labelling (USP42) | log2 ratio of Biotin-Ahx-Ub-VS probe labelling (USP46) | log2 ratio of Biotin-Ahx-Ub-VS probe labelling (USP47) | log2 ratio of Biotin-Ahx-Ub-VS probe labelling (USP48) | log2 ratio of Biotin-Ahx-Ub-VS probe labelling (USP5) | log2 ratio of Biotin-Ahx-Ub-VS probe labelling (USP54) | log2 ratio of Biotin-Ahx-Ub-VS probe labelling (USP7) | log2 ratio of Biotin-Ahx-Ub-VS probe labelling (USP8) | log2 ratio of Biotin-Ahx-Ub-VS probe labelling (USP9X) | log2 ratio of Biotin-Ahx-Ub-VS probe labelling (UniProt O00487) |
| --- | --- | --- | --- | --- | --- | --- | --- | --- | --- | --- |
| O=C(CCl)N1CCC(O)(Cc2ccc(F)cc2)C1 (stereo not given) | 0.0317 | -0.0773 | -0.574 | -0.434 | 0.465 | -0.501 | -0.133 | -0.169 | 0.0751 | -0.0616 |
| COc1cccc(CN(C)C(=O)CCl)c1 | -0.309 | -0.0667 | -0.35 | -0.935 | 0.462 | 0.00406 | -1.43 (active) | 0.148 | 0.0455 | 0.0127 |
| CNC(=O)Cn1cc(NC(=O)CCl)cn1 | -0.595 | 0.000623 | 0.0561 | 0.0267 | -0.241 | 0.48 | -0.438 | -0.282 | -0.287 | -0.0928 |
